Experimental findings from PubChem BioAssay (NCATS) are described below.

Molecules are shown by their SMILES. Where “and” joins values, the source holds several entries; their conditions need not be identical. Identical values can stand only once. Inconclusive results are not listed. Calls of active or inactive are those of the source. The call rests on the fitted dose curve; in most records, active means well fitted inhibition curve with a large enough effect; inconclusive means small, poorly fitted or top-dose-only effect; inactive means no such curve, though single readings can be large or run the other way.
On the % scale 0 is the no-effect control and ±100 the full control effect; potency means the concentration at half of the fitted maximal effect.

The test in a line: Primary qHTS for inhibitors of nuclear receptor binding SET domain protein 2 (NSD2) in an RCH-ACV wild type WT cells (2C) (AID 1645877). Further: nearly all actives have a fitted effect of over 70% in size. The following applies: RCH-ACV (leukaemia line) NSD2 WT (2C) viability, CellTiter-Glo, 72 h; series mostly up to 44.9 µM; activity change, negative = cell killing: at the top concentration. A general note: qHTS replaces the single test concentration by a dilution series.
For the compound `CN1c2cc(O)c(N=NC(N)=O)cc2CC1S(=O)(=O)O` (stereo unspecified), the “activity change, negative = cell killing” value is 9.44% (inactive).

Consider `CN(C)CCCN=c1c2ccccc2n(C)c2[nH]c(=O)n(C)c(=O)c12`, for which the Potency is 11.8 µM (active).

As for `Clc1ccc2ncc(-c3cccc(NC4CNC4)n3)n2c1`, the “activity change, negative = cell killing” value was 6.38% (inactive).

Take `CC[C@H](CO)Nc1nc(NCc2ccccc2)c2ncn(C(C)C)c2n1`: the Potency is 13.2 µM (active).

Regarding `CCCCCN(CCC12CC3CC(CC(C3)C1)C2)C(=O)NCCCc1ccncc1`, the Potency is 16.3 µM (active).

As to `O=C(c1cncc(Br)c1)N1CCC(N2CCCC2)CC1`, the “activity change, negative = cell killing” value was 4.22% (inactive).

With `O=C(NC1CCNCC1)c1[nH]ncc1NC(=O)c1c(Cl)cccc1Cl`, the Potency was 0.59 µM (active).

With `O=C(NCCCNc1nc(Nc2cccc(NC(=O)N3CCCC3)c2)ncc1I)c1cccs1`, the Potency is 5.8 µM (active).

`CC(=O)OCC(=O)[C@@]1(O)[C@H](C)C[C@H]2[C@@H]3C=C(C)C4=Cc5c(cnn5-c5ccccc5)C[C@]4(C)[C@@H]3[C@@H](O)C[C@@]21C`: the Potency was 0.0132 µM (active).

As for `N#Cc1c(O)c2c(-c3ccc(-c4ccccc4O)cc3)csc2[nH]c1=O`, the Potency entry is “inactive”.

Turning to `O=C(O)CCCc1c[nH]c2ccccc12`, the “activity change, negative = cell killing” value is -2.71% (inactive).

On to `O=c1[nH]nc(Sc2ncc([N+](=O)[O-])s2)n1-c1ccc2c(c1)OCCO2`, for which the Potency was 7.42 µM (active).

With `C[C@]1(CO)CN(c2cc(C(=O)Nc3ccc4c(c3)-c3c(c(C(N)=O)nn3-c3ccc(F)cc3)CC4)c(Cl)cn2)C[C@@]1(C)CO`, the Potency was 3.25 µM (active).

Take `Cc1cn(-c2cc(NC(=O)c3ccc(C)c(Nc4nccc(-c5cccnc5)n4)c3)cc(C(F)(F)F)c2)cn1`: the Potency was 5.8 µM (active) and 2.35 µM (active).

As to `Cn1c(CNc2ccc(C(=N)N)cc2)nc2cc(C(=O)N(CCC(=O)O)c3ccccn3)ccc21`, the Potency result is “inactive”.

With `COc1ccc(OC)c(-c2nnc3ccc(-c4ccc(OC)c(O[C@@H]5CCOC5)c4)nn23)c1`, the Potency is 2.95 µM (active).

As to `Cc1ccc(S(=O)(=O)Nc2cc(Cl)ccc2C(=O)Nc2nc(-c3ccccc3)cs2)cc1`, the “activity change, negative = cell killing” value is -18% (inactive).

Consider `O=C(NCCS(=O)(=O)c1ccc(C(F)(F)F)cn1)c1ccc(Cl)cc1`, for which the “activity change, negative = cell killing” value is -5.05% (inactive).

On to `Cc1nc(N)ncc1-c1nc(N2CCOCC2)c2sc(C(C)(C)O)cc2n1`, for which the Potency was 115 nM (active) and 468 nM (active).

Turning to `CC(=O)Nc1nc(C)c(-c2ccc(Cl)c(S(=O)(=O)NCCO)c2)s1`, the Potency is 1.32 µM (active).

With `Cc1ccc(-c2ncn(-c3ccc(Nc4nccc(-c5cccc(N6CCOCC6)c5)n4)cc3)n2)cn1`, the Potency is 0.662 µM (active).

For `COC(=O)Nc1ccc(-c2nc(N3CCOCC3)c3cnn(C4CCN(Cc5cccnc5)CC4)c3n2)cc1`, the Potency was 0.662 µM (active).

For `Cn1c(=O)n(-c2ccc(C(C)(C)C#N)cc2)c2c3cc(-c4cnc5ccccc5c4)ccc3ncc21`, the Potency is 91.6 nM (active) and 42.8 nM (active).

`O=C(CCCCCCC(=O)Nc1ccc([C@H]2O[C@@H](CSc3nc(-c4ccccc4)c(-c4ccccc4)o3)C[C@@H](c3ccc(CO)cc3)O2)cc1)NO`: the Potency is 2.58 µM (active) and 4.28 µM (active).

Turning to `CCCCCCCCCC(=O)N[C@@H](Cc1c[nH]c2ccccc12)C(=O)N[C@H](CC(N)=O)C(=O)N[C@@H](CC(=O)O)C(=O)N[C@@H]1C(=O)NCC(=O)N[C@@H](CCCN)C(=O)N[C@@H](CC(=O)O)C(=O)N[C@H](C)C(=O)N[C@@H](CC(=O)O)C(=O)NCC(=O)N[C@H](CO)C(=O)N[C@@H]([C@@H](C)CC(=O)O)C(=O)N[C@@H](CC(=O)c2ccccc2N)C(=O)O[C@@H]1C`, the Potency entry was “inactive”.

In the case of `CN1CC[C@@H](c2c(O)cc(O)c3c(=O)cc(-c4ccccc4Cl)oc23)[C@@H](O)C1`, the Potency was 0.332 µM (active).
